{"source": "PubChem BioAssay AID1285", "about": "(Columbia University Molecular Screening Center, 2008)", "note": "Hit rate of the full screen: of about 190,000 compounds, about 1,600 (0.84%) were called active.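 The calls were made as follows: active = inhibition above a set limit, derived from the sample mean plus 3 SD (cut at about 45% in these data); inconclusive = one replicate passes the limit while the other fails; inactive = the rest.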 The full list was thinned out, with actives kept by preference."}
{"test": "APP 5'UTR translational reporter suppression – APP 5'UTR luciferase, SH-SY5Y cells, primary screen (AID 1285)", "conditions": "SH-SY5Y APP 5'UTR-luciferase reporter, luminescence; at 2 µM; hits give high values"}
{"smiles": "CCOc1ccc(N2CC(C(=O)NCCN3C(=O)S/C(=C\\c4cccnc4)C3=O)CC2=O)cc1", "note": "(stereo not given)", "inhibition": "-6% (inactive)"}
{"smiles": "Cc1ccc(C(=O)NC(C)c2ccccc2)cc1Br", "note": "(stereo not given)", "inhibition": "25.6% (inactive)"}
{"smiles": "Cc1ccc(S(=O)(=O)C2C(=O)NC3(C)CC2c2ccccc2O3)cc1", "note": "(stereo not given)", "inhibition": "-1.5% (inactive)"}
{"smiles": "O=C(COC(=O)c1cc(S(=O)(=O)N2CCCCC2)ccc1Cl)NCc1ccco1", "inhibition": "5% (inactive)"}
{"smiles": "COc1ccc(Cc2nnc(N/N=C/c3ccccc3O)[nH]c2=O)cc1OC", "inhibition": "85.9% (active)"}
{"smiles": "O=C(NCc1ccccc1)C1=C[C@@H](c2ccc(C(F)(F)F)cc2)C[C@@H](OCc2ccc(CO)cc2)O1", "inhibition": "-9.6% (inactive)"}
{"smiles": "Cc1ccccc1CCN(CC(=O)NC1CCCCC1)C(=O)c1csnn1", "inhibition": "11.3% (inactive)"}
{"smiles": "CC(=O)Nc1ccc(OCC(=O)NCc2ccc(C)cc2)cc1", "inhibition": "-8.4% (inactive)"}
{"smiles": "CCCC(=O)Nc1nc2ccc(NC(=O)c3cccnc3)cc2s1", "inhibition": "4.1% (inactive)"}
{"smiles": "Cc1ccc(C2CC(=O)NC(SCC(=O)OCc3ccccc3)=C2C#N)o1", "note": "(stereo not given)", "inhibition": "18% (inactive)"}
{"smiles": "Cc1ccc(Oc2ccc(N)cc2)cc1", "inhibition": "3.7% (inactive)"}
{"smiles": "C/C(=N\\NC(=O)c1cccnc1)c1ccc(-n2ccnc2)cc1", "inhibition": "-7.3% (inactive)"}
{"smiles": "COc1ccccc1OCCOc1ccc(/C=N/n2cnnc2)cc1", "inhibition": "8.5% (inactive)"}
{"smiles": "CCN(CC)c1ccc(NC(=O)c2ccc(Cl)nc2)cc1", "inhibition": "66.1% (active)"}
{"smiles": "CCOC(=O)CSc1ncc(-c2cccc(Cl)c2)cn1", "inhibition": "-2.7% (inactive)"}
{"smiles": "COc1ccc(C(=O)Nc2ccccc2C(=O)N/N=C/c2ccccc2OC)cc1", "inhibition": "-8.9% (inactive)"}
{"smiles": "Cc1ccc2c(c1)C(O)(CC(=O)c1cccc(-n3cccc3)c1)C(=O)N2", "note": "(stereo not given)", "inhibition": "-4.6% (inactive)"}
{"smiles": "CCc1ccc(CNC(=O)C2CC(=O)N(CCc3ccc(C)cc3)C2)cc1", "note": "(stereo not given)", "inhibition": "50.9% (active)"}
{"smiles": "COc1ccc(CCNC(=O)CN(c2ccccc2)S(C)(=O)=O)cc1OC", "inhibition": "-22.4% (inactive)"}
{"smiles": "CC1(C)CC(=O)C(N=Nc2ccc(S(=O)(=O)N3CCCCCC3)cc2)=C(O)C1", "inhibition": "9.4% (inactive)"}
{"smiles": "COc1ccc(C(CCNCc2ccccc2F)c2ccc(F)cc2)cc1", "note": "(stereo not given)", "inhibition": "50.4% (active)"}
{"smiles": "Cc1cccc(CSc2ccc(-c3cccs3)nn2)c1", "inhibition": "-24.9% (inactive)"}
{"smiles": "OCCC1CN(Cc2ccc3nsnc3c2)CCN1C1CCCCC1", "note": "(stereo not given)", "inhibition": "0.3% (inactive)"}
{"smiles": "COc1cc(Cl)c(C)cc1NC(=O)COC(=O)c1cc(SC)ccc1Cl", "inhibition": "6.6% (inactive)"}
{"smiles": "CCOC(=O)C(NC(=O)CC(C)C)(Nc1sc2c(c1C(N)=O)CCCC2)C(F)(F)F", "note": "(stereo not given)", "inhibition": "5.1% (inactive)"}
{"smiles": "Cc1ccc(NC(=O)c2ccn(C(=O)Nc3ccccc3)n2)c(C)c1", "inhibition": "-34.7% (inactive)"}
{"smiles": "COc1ccc(Br)cc1/C=N/NC(=O)c1cccc(S(=O)(=O)N2CCOCC2)c1", "inhibition": "-16.1% (inactive)"}
{"smiles": "O=C(CCN1C(=O)c2ccccc2C1=O)NNC(=O)c1ccc(Cl)cc1Cl", "inhibition": "-9.9% (inactive)"}
{"smiles": "COC(=O)Nc1nc2ccc(Sc3ccccc3)cc2[nH]1", "inhibition": "91.5% (active)"}
{"smiles": "C/C(=N\\NC(=O)Cc1ccc(Cl)cc1)c1ccccn1", "inhibition": "58.9% (active)"}
{"smiles": "Cc1cc(C)n(CC(O)CN(c2ccccc2)S(=O)(=O)c2ccc3ccccc3c2)n1", "note": "(stereo not given)", "inhibition": "1.9% (inactive)"}
{"smiles": "CC(C)N(C(=O)CSc1nc(COc2ccccc2)nc2ccccc12)C(C)C", "inhibition": "48.3% (active)"}
{"smiles": "CCOc1ccccc1NC(=O)CCc1ccc(C)o1", "inhibition": "9.7% (inactive)"}
{"smiles": "CCOC(=O)CSC1=C(C#N)C(c2sccc2C)CC(=O)N1", "note": "(stereo not given)", "inhibition": "93.4% (active)"}
{"smiles": "Cc1ccc(/C=N/NC(=O)C2=NNC(c3ccccc3)(c3ccccc3)C2)c(O)c1", "inhibition": "73% (active)"}
{"smiles": "CCC1(CC)NC(=O)N(CC(=O)OCC(=O)NC(=O)c2ccccc2)C1=O", "inhibition": "5.8% (inactive)"}
{"smiles": "Cc1ccc(-c2cc(=O)c3ccc(Cl)cc3[nH]2)cc1", "inhibition": "-13.4% (inactive)"}
{"smiles": "O=C(N/N=C/c1ccc2c(c1)OCO2)c1ccc(Cn2cc([N+](=O)[O-])cn2)o1", "inhibition": "-17.9% (inactive)"}
{"smiles": "O=C(OCC(=O)c1cccs1)C1=COCCO1", "inhibition": "-41.7% (inactive)"}
{"smiles": "Nc1nonc1-c1nc2ccccc2n1CCC(=O)O", "inhibition": "-2% (inactive)"}
{"smiles": "COc1cc2c(cc1OC)CN(C(=O)c1ccc(S(=O)(=O)N3CCCCCC3)cc1)CC2", "inhibition": "-6.7% (inactive)"}
{"smiles": "Cc1cccc(N2CCN(c3ccc(C(N)=O)cc3[N+](=O)[O-])CC2)c1C", "inhibition": "-15.7% (inactive)"}
{"smiles": "CCCOC(=O)c1[nH]c2c(c1C)C(=O)CC(c1cc(OC)c(OC)c(OC)c1)C2", "note": "(stereo not given)", "inhibition": "-2.1% (inactive)"}
{"smiles": "CCOC(=O)N1CCN(C(=O)COc2ccc(Br)cc2)CC1", "inhibition": "-13.6% (inactive)"}
{"smiles": "CC(=O)N1CCN(S(=O)(=O)c2cccc(C(=O)NC3CCC(C)CC3)c2)CC1", "note": "(stereo not given)", "inhibition": "2.6% (inactive)"}
{"smiles": "CCOc1cnc(-c2c(-c3ccccc3Cl)noc2C)o1", "inhibition": "16.9% (inactive)"}
{"smiles": "COc1cccc2c1OCC(CN1CCN(C3CCCCC3)C(CCO)C1)=C2", "note": "(stereo not given)", "inhibition": "10.6% (inactive)"}
{"smiles": "COc1ccc(CCNS(=O)(=O)c2ccc(C(=O)NCc3ccco3)cc2)cc1OC", "inhibition": "-8.6% (inactive)"}
{"smiles": "Cc1ccc2[nH]c(C)c(CCNC(=O)NC3CCCCC3)c2c1", "inhibition": "2.7% (inactive)"}
{"smiles": "Cc1cc(C)n(-c2cc(Oc3ccccc3)ncn2)n1", "inhibition": "-14.1% (inactive)"}
{"smiles": "COc1ccc(/C=N/Nc2nc3ccccc3c(=O)[nH]2)cc1", "inhibition": "-92.9% (inactive)"}
{"smiles": "Cc1cc(C2=NNC(=Nc3ccc(S(=O)(=O)N4CCOCC4)cc3)SC2)c(C)n1CC1CCCO1", "note": "(stereo not given)", "inhibition": "-30.6% (inactive)"}
{"smiles": "Cn1nnc(NC(=O)CSc2ncn[nH]2)n1", "inhibition": "53.1% (active)"}
{"smiles": "O=C(Nc1ccccc1C(=O)O)c1cc(S(=O)(=O)N2CCCCC2)cs1", "inhibition": "-13.4% (inactive)"}
{"smiles": "COc1ccc2nc(Nc3nc4ccc(NC(C)=O)cc4s3)sc2c1", "inhibition": "-20.2% (inactive)"}
{"smiles": "COc1ccc(-n2nnnc2-c2nc3ccccc3s2)cc1", "inhibition": "-237% (inactive)"}
{"smiles": "COc1cccc(/C=N/Nc2ncc(C(F)(F)F)cc2Cl)c1O", "inhibition": "80.5% (active)"}
{"smiles": "COc1ccc(O)c(C(=O)c2cnc3c(c2)c(-c2ccc(F)cc2)c(C#N)c(=O)n3C)c1", "inhibition": "-3.8% (inactive)"}
{"smiles": "COc1ccc(C(=O)NN(C)c2nc(-c3ccccc3)cc(C)c2S(C)(=O)=O)cc1", "inhibition": "-3.3% (inactive)"}
{"smiles": "CC(=O)Nc1ccc(S(=O)(=O)N2CCN(C3CCCCCCC3)CC2)cc1", "inhibition": "-4.6% (inactive)"}
